Reference: ChEMBL document CHEMBL4513216, “Probing the Open Global Health Chemical Diversity Library for Multistage-Active Starting Points for Next-Generation Antimalarials” (ACS Infect Dis, 2020)
Out of some 68,000 compounds screened, about 2,700 (4%) showed an effect of 50% or more. For the sample, strong results were picked, then their nearest neighbours and some compounds at random.

Each compound was assayed on Plasmodium berghei (assay: Screen against P. berghei liver stage (PbLuc), transformed with Luciferase, at 2uM). Conditions: tested at 2 uM.
Format: functional, HepG2
CNc1ncc(C(=O)N2CCOC(C(=O)NC3CCCC3)C2)cn1 (stereo not given) showed an INHIBITION of 8.75%.
COc1ccc(CC(=O)N2CCCC2c2nc(C)c(C)c(O)n2)cc1 (stereo not given) was tested, and the INHIBITION was 29.48%.
Cc1cccc(C(=O)N2CCCCC2c2nc3cc(F)ccc3[nH]2)n1 (stereo not given) showed an INHIBITION of 65.04%.
Work on Cc1cc(C)cc(CN2CCC3(CC2)CC(Nc2ncccn2)CO3)c1 (stereo not given) yielded an INHIBITION of 24.43%.
Cc1noc(C)c1CNS(=O)(=O)N(C)Cc1ccccc1Br showed an INHIBITION of -45.67%.
CC(=O)Nc1cccc(CN2CCCC2C(=O)Nc2nccs2)c1 (stereo not given) was tested, and the INHIBITION was -4.48%.
Work on CC(C)NC(=O)Cn1cc(-c2ccccc2)cn1 yielded an INHIBITION of -42.92%.
CN1CCN(CC(NCc2ccc(F)cc2)c2ccccc2)CC1 (stereo not given) showed an INHIBITION of 58.29%.
Work on CCCc1nnsc1C(=O)N1CCCC1(C)C(=O)N1CCOCC1 (stereo not given) yielded an INHIBITION of 5.76%.
With Cc1cccc(N2CCN(C(=O)NC(C)c3nncn3C)CC2)c1C (stereo not given) the INHIBITION was 38.76%.
Work on Cc1noc([C@]23COC[C@H]2CN(C(=O)Cc2ccsc2)C3)n1 yielded an INHIBITION of 15.36%.
With COc1cccc2c1ccn2CCNC(=O)CC(C)C the INHIBITION was -55.67%.
COc1ccc(C(=O)C2CCCN(c3nccc(N)n3)C2)c(C)c1 (stereo not given) gave an INHIBITION of 22.5%.
CCS(=O)(=O)N1CCC(NC(=O)c2cc(C)ccc2O)CC1 gave an INHIBITION of -12.19%.
O=C(CC1COCCN1)N1CCC(N2CCc3ccccc3C2)CC1 (stereo not given) was tested, and the INHIBITION was -3.38%.
With O=C(COCC1CC1)N1CCCC(n2cccn2)C1 (stereo not given) the INHIBITION was -5.7%.
CN(C)S(=O)(=O)NC1CCCc2c1cnn2-c1ccc(C(C)(C)C)cc1 (stereo not given) showed an INHIBITION of 75.11%.
N#Cc1c(F)cccc1NCCCOCC1CCOC1 (stereo not given) showed an INHIBITION of -39.57%.
Compound O=C(c1cnc(-c2ncccn2)s1)N1CCCC(n2cccn2)C1 (stereo not given) has an INHIBITION of 5.09%.
Compound Cc1cnn(CC2CN(Cc3nc(C)no3)CCO2)c1 (stereo not given) has an INHIBITION of -35.62%.
CC(C)CN1CCN(C(=O)c2[nH]nnc2Nc2ccccc2F)CC1 gave an INHIBITION of -19.92%.
For CCc1csc(C2CCCN(C(=O)c3ccc(=O)n(CC)n3)C2)n1 (stereo not given), the INHIBITION was 60.09%.
In the case of Cc1nc(C)c(C(=O)N2CCc3c(C)cccc32)o1, the INHIBITION was 43.28%.
Work on Cc1ccc(-n2ccnc2)c(C(=O)NCCOCC(F)(F)F)c1 yielded an INHIBITION of 16.98%.
Compound CN(CC(=O)NC(Cc1ccsc1)c1cccnc1)Cc1cccnc1 (stereo not given) has an INHIBITION of -37.25%.
CCC(C)NC(=O)c1ccc(-c2ccco2)[nH]c1=O (stereo not given) was tested, and the INHIBITION was 31.51%.
CNc1cc(C)nc(C2CN(Cc3cc[nH]n3)CCO2)c1 (stereo not given) was tested, and the INHIBITION was 21.37%.
Work on CS(=O)(=O)Cc1nc(CNc2ccc(F)c(F)c2)cs1 yielded an INHIBITION of 56.49%.
CC(C)NC(=O)N1CCCCCC1C1CCN(c2ncccn2)CC1 (stereo not given) was tested, and the INHIBITION was 36.28%.
Work on COc1ccc(F)cc1C(=O)N(C)[C@@H]1CC[C@@H](O)[C@@H]1O yielded an INHIBITION of 16.87%.
Work on O=C(c1nc2sccn2c1-c1ncc[nH]1)N1CCCCC1 yielded an INHIBITION of -1.65%.
CCNc1ncc(C(=O)NCCc2csc(-c3ncccn3)n2)cn1 gave an INHIBITION of 69.79%.
COc1ccc(CNC(=O)C(NC(=O)Cc2ccccc2)C(C)C)cn1 (stereo not given) was tested, and the INHIBITION was -129.64%.
For CC(=O)N1CCN(c2nc3c(cnn3C(C)(C)C)c(=O)[nH]2)CC1, the INHIBITION was -12.08%.
With C[C@]1(O)CCN(Cc2ncccc2F)C[C@@H]1Oc1cccc(F)c1 the INHIBITION was 14.47%.
CCn1ncc2c1CCCC2NCc1ccc(OC)c(C)c1 (stereo not given) was tested, and the INHIBITION was 27.55%.
With CC(C)c1ccc(OCCC(=O)N2CCC(C(N)=O)CC2)cc1 the INHIBITION was 3.33%.
CCCS(=O)(=O)N1C[C@H]2CC[C@@H](C1)N(Cc1cscn1)C2=O was tested, and the INHIBITION was 36.28%.
Cc1c(C(C)NC2CCCC2)cnn1-c1ccc(F)cc1F (stereo not given) showed an INHIBITION of 12.43%.
For CCc1ccc(C(C)NC(=O)N2CCC(n3cncn3)CC2)cc1 (stereo not given), the INHIBITION was 38.06%.
COc1ccc(OC)c(CN(C)c2ncc(S(N)(=O)=O)s2)c1 was tested, and the INHIBITION was -28.18%.
Work on CCc1cn[nH]c1C1CCCN(C(=O)c2cnc(NC(C)C)nc2)C1 (stereo not given) yielded an INHIBITION of 56.49%.
With NCc1cccc(-c2cccnc2C(=O)NCCN2CCCC2)c1 the INHIBITION was 1.07%.
Compound CN(C)c1ncncc1NC(=O)Cc1c[nH]c2ccc(F)cc12 has an INHIBITION of 10.04%.
With CC1c2ncc(Cn3cncn3)n2CCN1C(=O)c1ccccn1 (stereo not given) the INHIBITION was 23.97%.
For Cc1nc(C(C)C)sc1C(C)N(C)C(=O)c1ccc(=O)n(C)c1 (stereo not given), the INHIBITION was -11.76%.
CN1Cc2nc[nH]c2C[C@H]1C(=O)NC1CCCCC1 was tested, and the INHIBITION was 60.6%.
In the case of Cc1cc(C(=O)N2CCCC2c2c(C)nn(C)c2C)no1 (stereo not given), the INHIBITION was 43%.
For COc1ccc(C(=O)NS(=O)(=O)c2cncc(Br)c2)cc1OC, the INHIBITION was -10.6%.
O=C(CC1Cn2ncnc2NC1=O)Nc1cccc(C(F)(F)F)c1 (stereo not given) showed an INHIBITION of 0%.
For Cc1cc(CN2CCN(CC(O)c3ccc(C)c(C)c3)CC2)no1 (stereo not given), the INHIBITION was -29.69%.
CCC(CO)NCc1ccc(-c2ccc(Cl)cc2)o1 (stereo not given) gave an INHIBITION of 2.25%.
In the case of CCCC1CCCN(Cc2csc(-c3ncccn3)n2)CC1 (stereo not given), the INHIBITION was 33.5%.
With Cc1ccc(C)c(OC(C)C(=O)Nc2cccnc2)c1 (stereo not given) the INHIBITION was 1.42%.
With COc1ccc(OC)c(CNC(=O)N2CCC(n3cncn3)CC2)c1 the INHIBITION was 3.06%.
For Cc1noc(-c2ccc(N3CCCC(C(=O)c4nccn4C)C3)nc2)n1 (stereo not given), the INHIBITION was 58.53%.
Compound CCOC(=O)CC(C)Nc1nc(C(C)(C)C)nc2c1cnn2C (stereo not given) has an INHIBITION of -70.6%.
Compound O=C(NCc1cn2cccnc2n1)C1CC(=O)N(Cc2ccccn2)C1 (stereo not given) has an INHIBITION of 56.79%.
CC1CCC(NC(=O)Nc2ccc(CC(=O)N(C)C)cc2)CC1 (stereo not given) was tested, and the INHIBITION was 35.5%.
O=C1CCC2(CCCN(C(=O)Cc3cccnc3)C2)N1 (stereo not given) showed an INHIBITION of 29.3%.
For O=C(NCCN1CCCC(CO)C1)c1ccc2sccc2c1 (stereo not given), the INHIBITION was 13.99%.
In the case of COc1cccc(OCC2CCCN(C(=O)c3cnn(C)c3)C2)c1 (stereo not given), the INHIBITION was 29.13%.
NC(=O)C1CCN(CC(=O)N(Cc2ccccc2)Cc2nccs2)CC1 was tested, and the INHIBITION was 26.93%.
Compound COCCn1ccc(=O)c(OCC(=O)Nc2cccc(Cl)c2)c1C has an INHIBITION of 6.41%.
Work on Cc1nc(N2CCN(S(C)(=O)=O)CC2)cc(-n2cnc(C)c2C)n1 yielded an INHIBITION of 43.32%.
Work on Cc1cccc(CN2C[C@@H]3COC[C@]3(CNC(=O)C3CC3)C2)c1 yielded an INHIBITION of -2.81%.
Compound CC1CCCN(CCNC(=O)c2scnc2Cl)C1 (stereo not given) has an INHIBITION of 78.42%.
With COc1ccc(CS(=O)(=O)CC(=O)NCc2ccccc2F)cc1F the INHIBITION was 6.13%.
Cn1cc(CN2CCCC(c3nc(O)cc(-c4cccs4)n3)C2)cn1 (stereo not given) gave an INHIBITION of 32.24%.
With Cn1cc(C2CCCN2Cc2csc(Cc3ccccc3)n2)cn1 (stereo not given) the INHIBITION was 3.48%.
For CC(NC(=O)NCc1cccnc1N(C)C)c1cccs1 (stereo not given), the INHIBITION was 51.31%.
CC(C)(C)OC(=O)N1CCN(C(=O)c2cnn3c2OCCC3)CC1 showed an INHIBITION of -14.01%.
For CN(C)Cc1cc(=O)n2c(n1)CN(C(=O)c1ccc[nH]1)CCC2, the INHIBITION was -16.33%.
For CCn1cnnc1C1CCN(C(=O)c2ccoc2C)CC1, the INHIBITION was 70.27%.
CN(C(=O)c1ccon1)[C@@H]1CCC[C@@H](Oc2ccccc2)[C@@H]1O gave an INHIBITION of 44.9%.
O=C(NC1CC1)N1CCn2c(Cn3cccn3)cnc2C1 was tested, and the INHIBITION was 53.08%.
CN(CCCOc1ccc(F)cc1)Cc1nc2c(cnn2C)c(=O)[nH]1 showed an INHIBITION of -45.72%.
In the case of Cc1cccc(C(=O)N2CCCCC2c2ccc(CN(C)C)cc2)n1 (stereo not given), the INHIBITION was -32.59%.
With COc1ccc(CNC(C)c2cccc(Br)c2)c(OC)c1OC (stereo not given) the INHIBITION was 0.8%.
In the case of N#Cc1c(N)nc2c(c1-c1c[nH]nc1C1CCCCC1)COCC2, the INHIBITION was -64.94%.
Compound CNC(=O)CC1CCN(C(=O)NCC2(c3ccccc3F)CC2)CC1 has an INHIBITION of -23.23%.
With C[C@H]1C[C@H]2CN(C(=O)CCc3ccccc3)CC[C@H]2O1 the INHIBITION was 65.32%.
In the case of Cc1nc(O)cc([C@@H]2CN(C(=O)C3CC3)C[C@H]2c2ccccc2F)n1, the INHIBITION was -7.22%.
CCSCC(C)NCc1nncn1C1CCCCC1 (stereo not given) gave an INHIBITION of 37.3%.
CCNC(=O)[C@@H]1C[C@H](NC(=O)c2ccc(C)s2)CN1Cc1ccc(C)o1 showed an INHIBITION of -12.44%.
With CC(C)N(C(=O)CCc1cccc(F)c1)C1CCOCC1 the INHIBITION was -7.16%.
In the case of Cn1nc(CNC(=O)NCc2ccc(Cl)cc2)c2c1CCOC2, the INHIBITION was -18.29%.
In the case of CCn1cc(CN2CCN(CC(O)c3ccc(C)cc3C)CC2)cn1 (stereo not given), the INHIBITION was 35.73%.
Cn1cc(CN2CCCC3(CCN(C(=O)c4cnccn4)C3)C2)cn1 (stereo not given) showed an INHIBITION of -9.96%.
For Cc1nc(NCc2ccccc2)cc(C(C)Cn2nc(C)c(C)c2C)n1 (stereo not given), the INHIBITION was -30.88%.
Work on Cc1cccc(-c2ccc(C(=O)NCC3CCCOC3)c(=O)[nH]2)c1 (stereo not given) yielded an INHIBITION of -9.49%.
CCn1ccnc1C1CCCN(C(=O)c2sc(C)nc2C)C1 (stereo not given) was tested, and the INHIBITION was 58.56%.
In the case of O=C1COc2c(cccc2C(=O)N2CCCCC2Cn2cccn2)N1 (stereo not given), the INHIBITION was 63.93%.
In the case of CC(NC(=O)Cn1cccn1)c1cccnc1 (stereo not given), the INHIBITION was 42.58%.
CCCn1ncc(C2CC(=O)NCc3nc4cc(C)ccn4c32)c1C (stereo not given) was tested, and the INHIBITION was 48.21%.
CC(C)CN1CCC2(C=C(C(=O)NC3CC3)c3ccccc32)CC1 was tested, and the INHIBITION was -14.63%.
Cc1cc(S(=O)(=O)Nc2cccc(I)c2)sc1C(=O)O showed an INHIBITION of -21.72%.
CCN1CCn2c(-c3cccc(F)c3)cnc2C12CCN(C(C)=O)CC2 showed an INHIBITION of -13.68%.
CC(C)[C@@H]1CN(Cc2cnc(C3CCCCC3)nc2)C[C@H]1N(C)C gave an INHIBITION of -1.57%.
In the case of CC(C)(C)OC(=O)NCC1CCCCN1Cc1ccncc1 (stereo not given), the INHIBITION was 54.29%.
O=C(c1ccc(F)c(F)c1)N1CCC[C@]2(C[C@@H](OCC3CC3)CO2)C1 showed an INHIBITION of 13.04%.
Cn1cc(N2CCC(NC(=O)c3ccccc3Cl)C2=O)cn1 (stereo not given) showed an INHIBITION of 28.95%.
CC(c1cccc(-c2ncc(C#N)c(N)n2)c1)N(C)C (stereo not given) showed an INHIBITION of -38.96%.
In the case of Cc1ccc(CN(C(=O)NCC(c2cccs2)N(C)C)C2CC2)o1 (stereo not given), the INHIBITION was -38.2%.
CC(NC(=O)c1ccc(=O)n(C)c1)c1ccccc1-n1cccn1 (stereo not given) gave an INHIBITION of 51.64%.
